± gives the standard deviation of the averaged measurements. Of roughly 5,400 targets only a part is listed; those with the largest changes were picked by preference.
Compound: Nc1nc2c(ncn2[C@@H]2O[C@H](COP(=O)(O)OP(=O)(O)OP(=O)(O)O)[C@@H](O)[C@H]2O)c(=O)[nH]1 [guanosine triphosphate]
Assay: NP40-soluble protein abundance relative to vehicle (solubility fold change) (ratio); higher = more soluble protein in presence of GTP
Outline: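 Jurkat crude lysate prepared with a Dounce homogeniser was treated at eight concentrations spanning 0.1 to 10 mM, 10 min at room temperature then 3 min at 37 °C. Solubilisation with 0.8% NP40 and benzonase and ultracentrifugation preceded TMT labelling of the supernatant for LC-MS/MS. Fold change against the detergent-processed vehicle was determined per replicate from vsn-normalised intensities, across three independent experiments.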

Chain of UniProt Q13557 (Q13557 whole entry, one chain of several): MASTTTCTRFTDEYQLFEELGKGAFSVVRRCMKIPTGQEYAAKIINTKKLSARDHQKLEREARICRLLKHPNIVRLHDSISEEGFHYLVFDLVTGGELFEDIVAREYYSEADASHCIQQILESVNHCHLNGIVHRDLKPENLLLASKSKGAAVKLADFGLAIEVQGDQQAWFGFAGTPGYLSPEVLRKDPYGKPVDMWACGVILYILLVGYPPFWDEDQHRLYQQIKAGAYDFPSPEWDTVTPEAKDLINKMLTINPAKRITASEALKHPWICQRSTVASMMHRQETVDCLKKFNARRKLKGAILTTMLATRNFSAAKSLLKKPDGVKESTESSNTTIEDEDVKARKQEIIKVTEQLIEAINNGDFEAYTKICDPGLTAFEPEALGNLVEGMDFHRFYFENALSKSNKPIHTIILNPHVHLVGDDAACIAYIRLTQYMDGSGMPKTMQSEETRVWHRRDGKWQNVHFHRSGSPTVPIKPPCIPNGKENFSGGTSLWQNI
Chain of UniProt Q15005 (Q15005 whole entry, one chain of several): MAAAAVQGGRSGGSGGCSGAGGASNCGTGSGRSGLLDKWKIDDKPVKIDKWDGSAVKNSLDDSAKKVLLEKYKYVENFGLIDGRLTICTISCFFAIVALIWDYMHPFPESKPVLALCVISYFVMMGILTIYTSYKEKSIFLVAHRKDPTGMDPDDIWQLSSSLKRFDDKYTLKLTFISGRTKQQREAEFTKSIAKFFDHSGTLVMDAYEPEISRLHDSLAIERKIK
Chain of UniProt Q9Y624 (Q9Y624 whole entry, one chain of several): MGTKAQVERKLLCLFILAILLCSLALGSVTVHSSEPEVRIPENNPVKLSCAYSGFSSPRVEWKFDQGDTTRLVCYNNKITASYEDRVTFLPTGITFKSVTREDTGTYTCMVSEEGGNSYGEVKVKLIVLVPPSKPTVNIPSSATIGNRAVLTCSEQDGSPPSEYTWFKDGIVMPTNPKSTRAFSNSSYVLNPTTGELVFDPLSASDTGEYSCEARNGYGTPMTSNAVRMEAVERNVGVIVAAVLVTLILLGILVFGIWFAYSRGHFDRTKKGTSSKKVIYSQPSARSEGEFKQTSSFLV
Chain of UniProt O15372 (O15372 whole entry, one chain of several): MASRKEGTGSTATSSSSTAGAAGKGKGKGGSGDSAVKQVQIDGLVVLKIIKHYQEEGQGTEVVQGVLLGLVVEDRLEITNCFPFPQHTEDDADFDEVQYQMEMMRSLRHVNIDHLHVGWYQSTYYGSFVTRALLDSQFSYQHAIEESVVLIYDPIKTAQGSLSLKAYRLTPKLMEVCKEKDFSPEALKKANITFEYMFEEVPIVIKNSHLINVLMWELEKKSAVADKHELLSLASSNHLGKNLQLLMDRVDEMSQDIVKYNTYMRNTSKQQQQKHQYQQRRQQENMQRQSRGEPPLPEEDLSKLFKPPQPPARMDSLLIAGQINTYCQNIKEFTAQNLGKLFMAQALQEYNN
Chain of UniProt Q9H4A3 (Q9H4A3 whole entry, looked up, one chain of several): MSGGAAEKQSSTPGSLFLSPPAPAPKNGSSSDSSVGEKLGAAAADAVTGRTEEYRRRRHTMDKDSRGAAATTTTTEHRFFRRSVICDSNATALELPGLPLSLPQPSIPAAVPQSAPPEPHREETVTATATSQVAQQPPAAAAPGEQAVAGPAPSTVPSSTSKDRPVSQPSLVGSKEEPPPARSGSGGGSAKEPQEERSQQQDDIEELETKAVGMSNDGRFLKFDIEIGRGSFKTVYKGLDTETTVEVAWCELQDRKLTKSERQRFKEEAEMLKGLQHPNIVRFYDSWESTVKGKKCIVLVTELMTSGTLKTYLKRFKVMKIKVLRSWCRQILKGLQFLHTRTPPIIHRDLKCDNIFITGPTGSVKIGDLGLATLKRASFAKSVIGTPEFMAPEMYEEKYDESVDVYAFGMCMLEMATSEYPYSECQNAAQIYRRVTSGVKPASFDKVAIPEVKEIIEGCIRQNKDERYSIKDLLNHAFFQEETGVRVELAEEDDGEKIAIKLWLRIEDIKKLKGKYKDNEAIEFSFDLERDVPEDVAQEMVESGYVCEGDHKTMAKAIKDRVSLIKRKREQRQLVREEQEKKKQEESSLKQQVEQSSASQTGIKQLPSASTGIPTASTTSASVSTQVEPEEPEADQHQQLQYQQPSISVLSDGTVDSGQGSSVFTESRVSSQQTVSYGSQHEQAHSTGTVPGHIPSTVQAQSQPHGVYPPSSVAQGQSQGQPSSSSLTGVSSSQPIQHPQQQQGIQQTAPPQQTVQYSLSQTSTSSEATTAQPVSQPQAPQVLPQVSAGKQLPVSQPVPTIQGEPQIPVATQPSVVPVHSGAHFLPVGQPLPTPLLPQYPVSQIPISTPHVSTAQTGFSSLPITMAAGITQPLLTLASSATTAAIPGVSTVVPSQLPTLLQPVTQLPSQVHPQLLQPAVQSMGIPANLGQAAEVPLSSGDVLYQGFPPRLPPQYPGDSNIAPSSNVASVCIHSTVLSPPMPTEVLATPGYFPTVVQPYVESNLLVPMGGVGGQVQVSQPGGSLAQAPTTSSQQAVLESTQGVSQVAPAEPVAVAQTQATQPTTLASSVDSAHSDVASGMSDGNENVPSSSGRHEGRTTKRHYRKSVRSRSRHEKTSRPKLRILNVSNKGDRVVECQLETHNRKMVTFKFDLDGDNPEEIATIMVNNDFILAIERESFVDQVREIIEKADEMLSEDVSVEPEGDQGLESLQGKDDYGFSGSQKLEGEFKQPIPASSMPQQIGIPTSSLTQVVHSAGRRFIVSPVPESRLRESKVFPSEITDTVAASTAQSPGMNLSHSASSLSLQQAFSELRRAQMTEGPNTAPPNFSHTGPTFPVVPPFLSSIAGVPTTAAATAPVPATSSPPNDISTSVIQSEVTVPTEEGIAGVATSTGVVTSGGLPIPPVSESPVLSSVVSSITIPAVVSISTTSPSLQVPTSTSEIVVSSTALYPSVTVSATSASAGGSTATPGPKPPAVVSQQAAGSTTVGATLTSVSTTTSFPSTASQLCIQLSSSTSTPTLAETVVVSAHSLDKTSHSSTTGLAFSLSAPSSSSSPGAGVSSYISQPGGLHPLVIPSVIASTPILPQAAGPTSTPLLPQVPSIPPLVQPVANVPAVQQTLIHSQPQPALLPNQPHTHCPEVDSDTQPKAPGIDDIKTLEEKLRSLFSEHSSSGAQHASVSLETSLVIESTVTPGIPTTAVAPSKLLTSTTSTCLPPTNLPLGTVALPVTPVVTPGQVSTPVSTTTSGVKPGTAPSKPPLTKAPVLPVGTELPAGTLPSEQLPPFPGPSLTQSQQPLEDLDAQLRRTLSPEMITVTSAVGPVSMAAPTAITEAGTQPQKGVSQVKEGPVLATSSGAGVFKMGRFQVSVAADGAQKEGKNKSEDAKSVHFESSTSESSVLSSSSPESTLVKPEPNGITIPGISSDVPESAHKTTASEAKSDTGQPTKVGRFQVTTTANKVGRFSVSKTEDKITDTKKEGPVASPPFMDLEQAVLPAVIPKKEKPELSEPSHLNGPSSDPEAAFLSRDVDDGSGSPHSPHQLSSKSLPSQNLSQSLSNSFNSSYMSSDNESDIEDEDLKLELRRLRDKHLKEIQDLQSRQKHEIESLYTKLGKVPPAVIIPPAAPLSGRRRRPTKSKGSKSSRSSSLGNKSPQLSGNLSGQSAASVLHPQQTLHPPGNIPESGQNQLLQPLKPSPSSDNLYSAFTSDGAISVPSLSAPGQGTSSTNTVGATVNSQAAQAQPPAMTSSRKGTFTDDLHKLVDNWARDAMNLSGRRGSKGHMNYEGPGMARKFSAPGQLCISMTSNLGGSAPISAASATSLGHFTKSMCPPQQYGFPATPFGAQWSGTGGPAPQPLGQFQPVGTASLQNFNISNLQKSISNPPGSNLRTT
Chain of UniProt Q16881 (Q16881 whole entry, one chain of several): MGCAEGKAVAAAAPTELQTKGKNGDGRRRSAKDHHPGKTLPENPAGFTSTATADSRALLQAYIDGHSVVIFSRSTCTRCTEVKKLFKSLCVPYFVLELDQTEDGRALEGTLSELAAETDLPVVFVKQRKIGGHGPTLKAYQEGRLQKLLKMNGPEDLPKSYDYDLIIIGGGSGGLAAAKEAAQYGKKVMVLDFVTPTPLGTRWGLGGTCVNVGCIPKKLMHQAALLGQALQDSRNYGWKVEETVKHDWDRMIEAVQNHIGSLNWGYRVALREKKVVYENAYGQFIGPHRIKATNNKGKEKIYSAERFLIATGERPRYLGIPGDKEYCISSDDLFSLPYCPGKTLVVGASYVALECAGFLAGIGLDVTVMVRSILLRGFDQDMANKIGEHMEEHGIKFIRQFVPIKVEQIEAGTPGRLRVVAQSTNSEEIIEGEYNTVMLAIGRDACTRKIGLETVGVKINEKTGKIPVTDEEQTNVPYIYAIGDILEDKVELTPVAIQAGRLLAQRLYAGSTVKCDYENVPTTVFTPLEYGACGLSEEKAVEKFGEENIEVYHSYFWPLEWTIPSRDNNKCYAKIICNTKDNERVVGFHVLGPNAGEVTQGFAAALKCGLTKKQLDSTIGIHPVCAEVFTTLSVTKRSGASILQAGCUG
Chain of UniProt Q9NQ29 (Q9NQ29 whole entry, one chain of several): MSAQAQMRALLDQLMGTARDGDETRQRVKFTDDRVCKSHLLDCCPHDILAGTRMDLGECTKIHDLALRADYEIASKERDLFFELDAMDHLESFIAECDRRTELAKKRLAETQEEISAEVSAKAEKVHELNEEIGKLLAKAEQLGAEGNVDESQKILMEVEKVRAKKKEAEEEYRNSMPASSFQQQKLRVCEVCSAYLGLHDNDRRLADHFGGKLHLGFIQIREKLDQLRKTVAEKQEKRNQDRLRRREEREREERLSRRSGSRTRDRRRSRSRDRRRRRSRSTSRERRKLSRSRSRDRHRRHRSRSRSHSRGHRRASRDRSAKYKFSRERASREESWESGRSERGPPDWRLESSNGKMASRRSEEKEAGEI

Target	NP40-soluble protein abundance (concentration: 0.1mM)	NP40-soluble protein abundance (concentration: 0.5mM)	NP40-soluble protein abundance (concentration: 1mM)	NP40-soluble protein abundance (concentration: 2mM)	NP40-soluble protein abundance (concentration: 4mM)	NP40-soluble protein abundance (concentration: 6mM)	NP40-soluble protein abundance (concentration: 8mM)	NP40-soluble protein abundance (concentration: 10mM)
D6R938|E9PBG7|E9PF82|Q13557|Q13557-10|Q13557-11|Q13557-12|Q13557-3|Q13557-4|Q13557-5|Q13557-6|Q13557-8|Q13557-9 (UniProt Q13557)	1 ± 0.11	1.04 ± 0.14	1.07 ± 0.14	1.08 ± 0.15	1.1 ± 0.1	1.13 ± 0.1	1.09 ± 0.17	1.14 ± 0.14
A0A5E8|Q99501|C9JFI0 (UniProt Q99501)	1.12 ± 0.09	1.17 ± 0.18	1.21 ± 0.1	1.3 ± 0.15	1.3 ± 0.086	1.37 ± 0.075	1.46 ± 0.035	1.38 ± 0.078
B8ZZ10|Q9NQ29|Q9NQ29-2|Q9NQ29-3 (UniProt Q9NQ29)	1.26 ± 0.045	1.75 ± 0.11	1.91 ± 0.18	1.95 ± 0.12	1.98 ± 0.12	2.09 ± 0.14	2.21 ± 0.28	2.22 ± 0.28
B3KS98|O15372 (UniProt O15372)	0.992 ± 0.07	1.01 ± 0.088	1.03 ± 0.075	1.08 ± 0.15	1.27 ± 0.25	1.42 ± 0.28	1.6 ± 0.34	1.8 ± 0.36
A0A087WUC6|E9PI68|Q15005|E9PL01 (UniProt Q15005)	0.955 ± 0.026	0.955 ± 0.018	0.899 ± 0.025	0.882 ± 0.05	0.858 ± 0.041	0.881 ± 0.045	0.859 ± 0.055	0.843 ± 0.061
A0A0A6YYH1|H0YLI7|P59780|Q7Z6K5-2 (UniProt Q7Z6K5+P59780+H0YLI7)	1.04 ± 0.012	1.07 ± 0.045	1.06 ± 0.099	1.03 ± 0.044	0.986 ± 0.04	1.01 ± 0.076	0.989 ± 0.017	0.992 ± 0.049
A0A087WSW9|A0A087WSY9|E9PIR7|F8W809|Q16881|Q16881-2|Q16881-3|Q16881-4|Q16881-5|Q16881-6 (UniProt Q16881)	0.99 ± 0.03	1.01 ± 0.041	0.918 ± 0.026	0.928 ± 0.049	0.88 ± 0.037	0.9 ± 0.041	0.847 ± 0.022	0.854 ± 0.059
E9PRF4|Q15047|Q15047-3 (UniProt Q15047)	0.977 ± 0.12	0.93 ± 0.12	0.904 ± 0.055	0.909 ± 0.039	0.873 ± 0.04	0.881 ± 0.035	0.904 ± 0.051	0.862 ± 0.017
A0A087WTT6|P62273|P62273-2 (UniProt P62273)	0.92 ± 0.14	0.977 ± 0.14	1.16 ± 0.29	1.1 ± 0.19	0.953 ± 0.29	0.957 ± 0.27	0.663 ± 0.15	0.939 ± 0.29
A0A087WYN2|J3KSS7|Q9NZ52|Q9NZ52-4 (UniProt Q9NZ52)	0.909 ± 0.037	0.905 ± 0.087	0.957 ± 0.09	0.915 ± 0.13	0.92 ± 0.14	0.94 ± 0.16	0.921 ± 0.08	0.896 ± 0.057
F8VXG7|Q99590|Q99590-2 (UniProt Q99590)	1.02 ± 0.064	1.13 ± 0.03	1.22 ± 0.025	1.26 ± 0.058	1.3 ± 0.042	1.31 ± 0.031	1.4 ± 0.1	1.42 ± 0.12
F5GWT4|Q9H4A3|Q9H4A3-2|Q9H4A3-5|Q9H4A3-6|Q9H4A3-7 (UniProt Q9H4A3)	0.963 ± 0.058	0.99 ± 0.079	1 ± 0.081	0.96 ± 0.07	0.973 ± 0.061	0.978 ± 0.066	0.999 ± 0.074	0.994 ± 0.082
A0A087WY82|Q9Y624|Q9Y624-2 (UniProt Q9Y624)	1 ± 0.041	0.953 ± 0.1	0.979 ± 0.038	0.938 ± 0.059	0.851 ± 0.066	0.952 ± 0.01	0.858 ± 0.076	0.898 ± 0.011

Reference: the supplement of paper PMC6411743
